Laboratory results from the supplement of paper PMC6555819.

System: VDR:RXRa (NR concentration 270 nM, RXRa partner concentration 90 nM)
Test: PBM binding z-score (relative to random genomic background probes); higher = stronger binding; sequences stand for … in GC…GCGATTGACAGCGTAGAATGAAGG
Experimental: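 Protein-binding microarray (Agilent 4x180K custom design, double-stranded 60-nt probes: 5' GC cap, 34-nt variable region, 24-nt constant primer region; full probe sequence given). Purified or IVT nuclear receptor:RXRα heterodimers (3:1 NR:RXRα, mostly 270:90 nM) or homodimers were incubated for 1 h in PBS with 2% milk and no ligand, then detected with Alexa488 antibodies. Fluorescence from o1-orientation probes (~5 replicates averaged) was converted to z-scores against 500 random hg19 background probes. Variable regions are seed direct-repeat (DR0–DR5) sites, all their single-nucleotide variants and half-site ablations.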

Sequence | PBM binding z-score
CGAACTAGGTCATTGGCAGGACAGTGAATAGTAA | 2.07
CCTAGTAGGCCAGGGTCACTCAAGCATTTCGCTT | 2.7
CCTACTGGGCCACGGAAGGTCATTGATTCAGTGA | 2.83
TCATATAGGTAATACAGGTGAAAGGCGGCATCTA | 1.17
GCTAGCACGCCATTTGGGTCACTCAATGACGGGC | -0.0776
CCGACTGGGGCACAAAGGTTACCATACCATCCGG | 1.73
TCATATAGGTAAACAGGTTAAAGTCCGTAAGTTA | 1.88
CCTCGGAGGACAACAGTAGGTCAGAGCTGCCAGA | 0.152
CCTTACGGGTCACTCCAGGTTACAGCATCGGAGT | 3.95
CGAACTAAGTCAAGGACAGTGAATCTCCGCACGC | -0.36
CCTCGGAGGACAACAGGAGGTAAGAGCTGCCAGA | -0.357
CAAACTAGGTCACGAAAGTTCAAAGTCGAATGAC | 7.01
TCAGACAGGTGGAGGTAACTCAGGTACGCAGTCG | 0.574
ATCTCTAGGTAACAAGTTCAGTGTAAGAGAGGAC | 2.3
AGTCGAAGTTCAGGACGAGGTAACGTAAAGCACG | 1.15
ATCGCTAGGTAACAAGTTCAGTGAAAGAGAGGAC | 1.42
AGAATGAGGTTACCAAAGATCAGCGAAACGCTTG | 1.33
TGAATGAGGTTAAAGAACAGGGAACGTGGCGTCG | 1.12
TAGCCTAGGTCATCCGGGCCAGTATAGTGTCGGC | 3.81
CCTCGGAGGACAACAGGAGATCAGAGCTGCCAGA | -0.616

Sequence | PBM binding z-score
TGAATGAGGTTATAAGATAAGGGAACGTTGCAAA | 0.811
GATACAGGGTCAGCTAGAGGCCAGTGTATGGAAA | 3.43
GATACAGGGTCAAGACCAGAGTACGCGTATTGAT | 4.33
CCGAGTAGATTATGGGGCATTCAGGCAACGGTGA | -0.214
TAGCCTAGGTCATTCAGGGGCCTGTATAGAAAGC | 2.69
AGTAAAAGTTCAGGACGAGGTAACGTAAAGCACG | 2.66
AGTCAAAGTTCATCTAGGTAACCTAAGATATGCT | 5.11
ACAGACAGGTGATGAAGGGAACTCAGGCTATCAT | -0.182
ACTCGGAGGACAAAGGACAGAGCTACGCCAGTGA | -0.523
CAAACTAGGTCAAGGTCATAGTCGGTTTGTGCCA | 5.01
ATAGAAAGGTCGAGGTGAGTATAGAGAAAGGGAA | 2.79
CTACCAAGGTGAACAAGGTCGATGATTACTATTC | 4.83
ACTTACGGGTCAACGAGGTTACAGCACGCGTATA | 7.79
ACTATTAGTTGAGAAGAGGGCAACCGATAGGTTG | 0.507
TCTAGCAGGCCACAGGGTCACTCAAGAGGTACGG | 2.93
AGTACAGGGTCACTAGGCCAGAGTAGGTACGAAT | 3.83
GTACCAAGGTGAATAGGGCGTTGATGAGTAGGCG | -0.176
TCTTGTAGGTCAAGCAGGTTAAGAAAGCCTGAGT | 5.16
GCGACTGGGGCAAAGCAGGTTATCATAAGGTTGG | 0.334
ATCTCTCGGTAACCAAGTTCAGTGAATGCCGAAC | 2.72
